Measurements from PubChem BioAssay AID1259341 (Broad Institute, 2017).
Active and inactive are the calls of the source.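 The calls were made as follows: active = activity change under -35% in any replicate well, with more than 20 beads read in that well; inactive = the rest.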

Each compound was assayed against Caspase recruitment domain-containing protein 9 (Homo sapiens) + E3 ubiquitin-protein ligase TRIM62 (Homo sapiens) (UniProt Q9H257+Q9BVG3) (assay: disruptors of CARD9-TRIM62 binding, primary screen, cell lysate, HEK293FT lysates, Luminex bead ELISA (AID 1259341;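 also: PE anti-Flag signal of Flag-CARD9 captured by myc-TRIM62 beads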)). Settings: PE fluorescence, stronger effect = lower value, concentration not given here.
Chain of Caspase recruitment domain-containing protein 9 (Homo sapiens) + E3 ubiquitin-protein ligase TRIM62 (Homo sapiens) (Q9BVG3 whole entry, looked up, the tested form may be a part): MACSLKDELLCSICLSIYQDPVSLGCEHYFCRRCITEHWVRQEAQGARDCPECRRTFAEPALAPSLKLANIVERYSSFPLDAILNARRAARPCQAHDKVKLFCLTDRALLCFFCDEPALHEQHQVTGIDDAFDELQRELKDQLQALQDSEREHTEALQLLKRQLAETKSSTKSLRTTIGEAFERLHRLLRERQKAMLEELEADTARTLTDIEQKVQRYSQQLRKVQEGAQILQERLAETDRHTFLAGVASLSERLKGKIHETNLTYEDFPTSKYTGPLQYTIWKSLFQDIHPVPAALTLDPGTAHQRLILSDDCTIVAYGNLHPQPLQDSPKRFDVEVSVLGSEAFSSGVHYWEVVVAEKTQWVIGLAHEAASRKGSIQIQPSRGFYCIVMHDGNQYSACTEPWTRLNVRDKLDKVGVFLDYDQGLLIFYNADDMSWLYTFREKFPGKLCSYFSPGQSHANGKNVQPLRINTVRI
Chain of Caspase recruitment domain-containing protein 9 (Homo sapiens) + E3 ubiquitin-protein ligase TRIM62 (Homo sapiens) (Q9H257 whole entry, looked up, the tested form may be a part): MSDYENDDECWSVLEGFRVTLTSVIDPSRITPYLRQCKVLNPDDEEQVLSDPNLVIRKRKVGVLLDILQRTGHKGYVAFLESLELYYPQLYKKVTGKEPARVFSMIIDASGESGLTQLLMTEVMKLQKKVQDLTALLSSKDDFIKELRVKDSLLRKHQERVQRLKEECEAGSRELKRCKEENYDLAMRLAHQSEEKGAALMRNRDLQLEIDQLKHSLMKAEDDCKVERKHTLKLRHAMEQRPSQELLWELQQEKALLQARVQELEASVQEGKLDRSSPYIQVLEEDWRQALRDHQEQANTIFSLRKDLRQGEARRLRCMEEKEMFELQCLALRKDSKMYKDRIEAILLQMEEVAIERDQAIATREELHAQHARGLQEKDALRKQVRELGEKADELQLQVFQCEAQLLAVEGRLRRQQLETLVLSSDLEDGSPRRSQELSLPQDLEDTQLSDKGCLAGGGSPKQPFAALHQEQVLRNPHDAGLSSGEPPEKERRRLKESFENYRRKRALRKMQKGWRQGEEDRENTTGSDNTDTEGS

Activity change, negative = inhibition, active:
NC(=O)C1(N2CCCCC2)CCN(c2ncc(NC(=O)c3cccc(Cl)c3)cc2C(=O)O)CC1 -53.8%

Activity change, negative = inhibition, inactive:
CC(C(=O)N1CCCC1)N1CCN(c2ccccc2O)CC1 (stereo unspecified) 5.92%, Nc1ccc(-c2cccc(CN3CCCC3)c2)cc1 -3.56%, CCOC(=O)C1CCN(C(=O)CN(Cc2ccccc2)S(C)(=O)=O)CC1 -5.24%, CCc1nccn1CCC(=O)N1C[C@H](CO)C[C@H](CN2CCCC2)C1 4.55%, O=C(NC1CC1)c1cc(-c2ccco2)nc2ccccc12 -6.41%, O=C(Nc1ccc2oc(-c3ccncc3)nc2c1)c1ccc2c(c1)OCO2 -8.29%, O=C(O)c1cc(-c2ccc(-c3ccc(F)cc3)o2)nc2ccccc12 -7.53%, c1coc(-c2cn3ccc4ccccc4c3n2)c1 -1.55%, Cc1occc1C(=O)NCc1cccc(CNC(=O)c2ccoc2C)c1 3.25%, Cc1ccc2cc(CN(Cc3ccco3)S(C)(=O)=O)c(=O)[nH]c2c1 5.89%, N#Cc1c(-c2ccco2)cc(-c2ccccn2)nc1N 1.52%, Fc1ccc(CSc2nnc(-c3cccnc3)n2Cc2ccco2)cc1 0.116%, COc1ccc(S(=O)(=O)N2CCN(C(=O)c3cc4c(s3)CCC4)CC2)cc1 0.552%, O=C(Nc1cccc2ccccc12)NC1CC1 -2.1%, O=C(COC(=O)c1cc(-c2ccco2)nc2ccccc12)NCc1ccccc1 -1.75%, NC(=O)C1(N2CCCCC2)CCN(c2ccc(NC(=O)c3ccccc3F)cc2C(=O)O)CC1 -30%, C[C@H](CO)N1C[C@H](C)[C@@H](CN(C)CC2CCCCC2)OCCCC[C@H](C)Oc2ccc(NS(C)(=O)=O)cc2C1=O -25.8%, O=C(CN1CCN(c2ccccc2O)CC1)NC(=O)NC1CCCC1 2.28%, Nc1ccc2ncccc2c1N 1.19%, O=C(Nc1nnc(-c2ccco2)s1)c1ccccc1 1.07%, COc1ccc(S(=O)(=O)Nc2ccc3c(c2)C(=O)N([C@H](C)CO)C[C@H](C)[C@@H](CN(C)CC2CCCCC2)OCCCC[C@H](C)O3)cc1 5.92%, O=C(Nc1nc(-c2ccco2)c(-c2ccco2)s1)c1ccc(F)cc1F 6.3%, Cc1scc(C(=O)NCc2ccco2)c1-c1ccccc1 1.82%, CC(=O)c1ccc(NC(=O)c2noc3c2CCC3)cc1 -2.31%, O=c1oc(-c2ccccc2)nc2sc3c(c12)CCC3 0.684%, C[C@H](CO)N1C[C@H](C)[C@@H](CN(C)C(=O)C2CCCCC2)OCCCC[C@H](C)Oc2ccc(NS(=O)(=O)c3ccc(Cl)cc3)cc2C1=O 8.52%, COc1ccc(Nc2nc(-c3nnc(-c4ccc(F)cc4)o3)nc3ccccc23)cc1Cl -3.07%, O=C(COC(=O)c1cc(-c2cccs2)nc2ccccc12)NCc1ccco1 -1.49%, O=[N+]([O-])c1cccc(-c2nnc3ccc4ccccc4n23)c1 -7.69%, Cc1ccc2c(c1)C(N1CCCC1=O)CC(c1ccco1)N2 (stereo unspecified) 5.12%, C[C@H](CO)N1C[C@H](C)[C@@H](CN(C)C(=O)C2CCCCC2)OCCCC[C@H](C)Oc2ccc(NS(=O)(=O)c3ccccc3)cc2C1=O 6.21%, Cc1ccc(-c2nnc(-c3nc(Nc4nc5ccccc5s4)c4ccccc4n3)o2)cc1 -10.3%, C[C@H](CO)N1C[C@H](C)[C@@H](CN(C)CC2CCCCC2)OCCCC[C@H](C)Oc2ccc(NS(=O)(=O)c3ccc(Cl)cc3)cc2C1=O 8.08%, O=C(Nc1ccc2c(c1)nc1n2CCN(C2CCCCC2)C1)c1ccco1 -2.69%, CC1=CCC(C(=O)O)C(C(=O)NC2CCCCC2)C1 (stereo unspecified) -6.81%
